Assay outcomes from PubChem.
Rows were chosen to be rich in hits. Some 4.1% of all compounds tested hit in one or more screens of this group.
LMP1 NFkB inh = EBV LMP1-driven NF-kappaB luciferase reporter inhibitors, primary screen, cell-based, luminescence, single point. LMP1-induced NF-kappaB luciferase reporter cells. inhibition, % at 12.5 µM. hit rate 0.69% among 350,000; in the data active = inhibition above about 41%; inconclusive = no clear call, values can overlap the other calls;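 note: 0% = neutral control wells and 100% = reference inhibitor control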
Shn3 inh set2 = reduction of Shn3 3'UTR firefly luciferase signal, primary screen, Schnurri-3 inhibitor project, cell-based, Clone20 osteoblasts, set 2 | AID 588674, 2011 | Clone20 osteoblast Shn3 3'UTR firefly luciferase, 24 h | inhibition, % at 12.5 µM | hit rate 0.52% among 360,000;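 active = mean inhibition of at least 75% with every replicate also reaching 75%; inconclusive = mean inhibition at least 75% but some replicate below; inactive = mean inhibition below 75%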;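 note: 0% = median of neutral control wells and 100% = pilot-screen positive control compound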
Peg3 prom inh-1 = Peg3 promoter-driven luciferase inhibitors, primary screen, cell-based, HeLa, luciferase luminescence | AID 588405, 2011 | inhibition, % at 20 µM | HeLa PEG-Prom luciferase reporter, overnight | hit rate 1.7% among 360,000;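 active = inhibition of at least 50% at 20 µM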
TROY signal inh = inhibitors of TROY-driven NF-kB signaling, primary screen, Q293 LMP1-TROYcd cells, NF-kB luciferase, uHTS | Q293 LMP1-TROYcd NF-kB luciferase reporter, 4 h | inhibition, % at 10 µM | hit rate 0.98% among 360,000;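 active = compounds whose plate-normalised and pattern-corrected inhibition of the luciferase reporter signal at the single screening dose is 50% or more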
TWEAK Fn14 block = inhibitors of TWEAK-Fn14 signaling, primary screen, luciferase reporter cells, uHTS | TWEAK-stimulated Fn14 reporter cells, luciferase luminescence, 8 h | hit rate 2% among 360,000 | inhibition, % at 10 µM | AID 1159606, 2016; in the data active = inhibition above about 50%
MITF TRPM1 inh = inhibitors of MITF-dependent TRPM1 promoter reporter, primary screen, cell-based, SK-MEL-5, single point, luciferase; SK-MEL-5 TRPM1 promoter luciferase, 24 h; inhibition, % at 12.5 µM; hit rate 0.83% among 330,000; AID 488899, 2010;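 active = mean inhibition across replicates of 60% or more, whatever share of single replicates reaches that level; inconclusive = some that reach 60%, reason not given; inactive = mean inhibition across replicates below 60%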
Peg3 prom inh-2 = Peg3 promoter reporter inhibitors, retest, confirmation, cell-based, HeLa, luciferase reporter, single concentration | HeLa PEG-Prom luciferase reporter, luminescence, overnight | inhibition, % at 20 µM | shares compounds with Peg3 prom inh-1 | hit rate 84% among 1,300;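 active = at 20 µM dose, 40% or more inhibition averaged across four replicates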
* hit, by the source's call.

`CCCN1CCC[C@@H](c2cccc(O)c2)C1` gave LMP1 NFkB inh -1.0, Shn3 inh set2 -11.0, Peg3 prom inh-1 2.5, TROY signal inh 2.1, TWEAK Fn14 block -5.3 and MITF TRPM1 inh 3.7.
O=[N+]([O-])c1cccc(CN2CCN(Cc3ccc(Br)cc3)CC2)c1 was read as LMP1 NFkB inh -10.3, Shn3 inh set2 3.8, Peg3 prom inh-1 6.7, TROY signal inh 17.0, TWEAK Fn14 block 32.8 and MITF TRPM1 inh 9.5.
`c1ccc(-c2cc(-c3ccccc3)[n+](-c3ccccc3)c(-c3ccccc3)c2)cc1` gave LMP1 NFkB inh 38.9, Shn3 inh set2 16.3, Peg3 prom inh-1 110.5*, TROY signal inh 70.6*, TWEAK Fn14 block 86.5*, MITF TRPM1 inh 92.4* and Peg3 prom inh-2 87.0*.
Screening Cc1ccc(-c2cc(-c3ccc(C)cc3)[n+](-c3ccccc3)c(-c3ccc(C)cc3)c2)cc1 returned LMP1 NFkB inh 44.5*, Shn3 inh set2 94.2*, Peg3 prom inh-1 80.2*, TROY signal inh 71.4*, TWEAK Fn14 block 91.6*, MITF TRPM1 inh 102.2* and Peg3 prom inh-2 94.1*.
Screening COc1ccc2c(c1)NP(=S)(Oc1ccccc1)N2 (configuration not stated) returned LMP1 NFkB inh 0.8, Shn3 inh set2 -27.5, Peg3 prom inh-1 -3.1, TROY signal inh -4.5, TWEAK Fn14 block 5.2 and MITF TRPM1 inh -6.9.
For COC(=O)C1=C(c2ccc3ccccc3c2)C[C@@H]2CC[C@H]1N2C(=O)NC(C)C the results were LMP1 NFkB inh 3.4, Shn3 inh set2 9.1, Peg3 prom inh-1 9.5, TROY signal inh 3.5, TWEAK Fn14 block -12.1 and MITF TRPM1 inh -4.6.
Cn1cccc1/C=C1/C(=O)NC(=S)N(Cc2ccc(F)cc2)C1=O was read as LMP1 NFkB inh 3.4, Shn3 inh set2 2.3, Peg3 prom inh-1 106.2*, TROY signal inh 5.9, TWEAK Fn14 block 3.0, MITF TRPM1 inh 47.8 and Peg3 prom inh-2 63.1*.
For CC1=CC(O)C(O)C2(C)C1CC1OC(=O)CC3C(C)C(O)C(=O)C2C13CO (configuration not stated) the results were LMP1 NFkB inh 2.1, Shn3 inh set2 18.5, Peg3 prom inh-1 90.7*, TROY signal inh 3.5, TWEAK Fn14 block 10.6, MITF TRPM1 inh 17.9 and Peg3 prom inh-2 20.3.
`CN1CCN(Cc2ccc3ccccc3c2)CC1` gave LMP1 NFkB inh 3.4, Shn3 inh set2 4.2, Peg3 prom inh-1 -2.6, TROY signal inh 14.0, TWEAK Fn14 block -2.8 and MITF TRPM1 inh 10.5.
Screening Cn1cccc1CN1CCN(C(=O)COc2ccccc2)CC1 returned LMP1 NFkB inh 8.7, Shn3 inh set2 -20.1, Peg3 prom inh-1 -0.8, TROY signal inh 8.6, TWEAK Fn14 block 3.9 and MITF TRPM1 inh -14.6.
For COc1cc2c(c(OC)c1OC)-c1ccc(O)c(=O)cc1[C@@H](NC(C)=O)CC2 the results were LMP1 NFkB inh -0.6, Shn3 inh set2 -2.9, Peg3 prom inh-1 16.6, TROY signal inh 6.4, TWEAK Fn14 block 11.0 and MITF TRPM1 inh 6.3.
For O=C1NC2C(=CC(O)C(O)C2O)c2cc3c(c(O)c21)OCO3 (configuration not stated) the results were LMP1 NFkB inh 95.2*, Shn3 inh set2 96.1*, Peg3 prom inh-1 99.6*, TROY signal inh 83.5*, TWEAK Fn14 block 94.7*, MITF TRPM1 inh 88.1* and Peg3 prom inh-2 97.5*.
`O=C(c1cc(F)ccc1F)C1CCCN(Cc2ccc3nonc3c2)C1` (configuration not stated) gave LMP1 NFkB inh 1.7, Shn3 inh set2 -8.7, Peg3 prom inh-1 20.5, TROY signal inh 3.7, TWEAK Fn14 block 19.8 and MITF TRPM1 inh 5.6.
For COc1cc2c(c(OC)c1OC)-c1ccc(O)cc1[C@@H](NC(C)=O)CC2 the results were LMP1 NFkB inh 8.5, Shn3 inh set2 21.2, Peg3 prom inh-1 -43.0, TROY signal inh 6.9, TWEAK Fn14 block -6.7 and MITF TRPM1 inh 65.1*.
`O=C1NC(=O)N(Cc2ccc(F)cc2)C(=O)/C1=C\C=C\c1ccco1` gave LMP1 NFkB inh -81.3, Shn3 inh set2 9.7, Peg3 prom inh-1 62.0*, TROY signal inh -1.1, TWEAK Fn14 block 17.3, MITF TRPM1 inh 93.1* and Peg3 prom inh-2 66.1*.
CCOC(=O)c1ccccc1C(=O)OCC was read as LMP1 NFkB inh -2.4, Shn3 inh set2 -17.4, Peg3 prom inh-1 -1.5, TROY signal inh 4.1, TWEAK Fn14 block -13.3 and MITF TRPM1 inh 8.8.
For CN1CCC(N(C)c2nc(-c3ccc([N+](=O)[O-])cc3)nc3ccccc23)CC1 the results were LMP1 NFkB inh -117.6, Shn3 inh set2 -71.7, Peg3 prom inh-1 108.2*, TROY signal inh -45.6, TWEAK Fn14 block -55.6 and MITF TRPM1 inh inconclusive.
For CCCCCCOc1ccc(CN2CCN(C)CC2)cc1 the results were LMP1 NFkB inh 33.0, Shn3 inh set2 -3.5, Peg3 prom inh-1 -139.2, TROY signal inh 65.0*, TWEAK Fn14 block 61.1* and MITF TRPM1 inh -19.4.
Cc1ccc(-c2cc(-c3ccc(C)cc3)[n+](C)o2)cc1 was read as LMP1 NFkB inh 3.4, Shn3 inh set2 82.5, Peg3 prom inh-1 2.6, TROY signal inh -7.8, TWEAK Fn14 block 19.2 and MITF TRPM1 inh 63.5*.
Screening CN(C)c1ccc(-[n+]2c(-c3ccccc3)cc(-c3ccccc3)cc2-c2ccccc2)cc1 returned LMP1 NFkB inh 33.8, Shn3 inh set2 94.1*, Peg3 prom inh-1 71.7*, TROY signal inh 46.6, TWEAK Fn14 block 66.2* and MITF TRPM1 inh 92.5*.
Cn1c(NN=O)nc2ccccc21 was read as LMP1 NFkB inh 5.5, Shn3 inh set2 89.6*, Peg3 prom inh-1 -5.1, TROY signal inh 7.7, TWEAK Fn14 block -31.5 and MITF TRPM1 inh 42.5.
For Fc1ccc(C(OCCN2CCN(CCCc3ccccc3)CC2)c2ccc(F)cc2)cc1 the results were LMP1 NFkB inh 29.6, Shn3 inh set2 87.3*, Peg3 prom inh-1 67.3*, TROY signal inh -1.5, TWEAK Fn14 block 28.6 and MITF TRPM1 inh 41.9.
CCCCCCn1c(=O)c(C(=O)Nc2cnccn2)c(O)c2ccccc21 was read as LMP1 NFkB inh 25.6, Shn3 inh set2 12.6, Peg3 prom inh-1 32.4, TROY signal inh 17.8, TWEAK Fn14 block 49.5 and MITF TRPM1 inh 72.7*.
`C=CCn1c(O)c(C(C)=NCc2cccnc2)c(=O)[nH]c1=O` gave LMP1 NFkB inh 6.3, Shn3 inh set2 0.1, Peg3 prom inh-1 21.9, TROY signal inh 4.1, TWEAK Fn14 block -6.5 and MITF TRPM1 inh 2.9.
